# Inconclusive results are not listed. Activity calls are given as the source filed them. Calls follow the shape of the dose curve; as a rule, active = well fitted inhibition curve with a large enough effect; inconclusive = small, poorly fitted or top-dose-only effect; inactive = flat fitted curve, though single readings scatter. Non-standard residues stand in square brackets, D forms with d. Residues, ends and D or L forms follow the SMILES beside them. Dolaproine = CO[C@@H]([C@@H]1CCCN1)[C@@H](C)C(=O)O; Dil = CC[C@H](C)[C@H](NC)[C@@H](CC(=O)O)OC; NMeV = CN[C@H](C(=O)O)C(C)C
# Experiment: Identification of antibody-drug conjugate (ADC) payloads which are substrates of ATP-binding cassette drug efflux transporters: ABCB1-HEK293-MDR-19 cell line with tariquidar
# Details: HEK293 ABCB1 (MDR-19) + tariquidar, CellTiter-Glo viability, 48 h
# Excerpt: Antibody-drug conjugates (ADCs) feature an antibody recognizing a specific protein joined to a potent toxic payload. Numerous antibody-drug conjugates have received FDA approval; however, clinical resistance arises. Resistance mechanisms include decreased expression or mutation of the antibody target, impaired payload release, or increased expression of ATP-binding cassette (ABC) efflux transporters associated with multidrug resistance. We therefore sought to characterize the interaction of ABC multidrug transporters with ADC payloads. We performed a high-throughput screen with 27 common ADC payloads using cells lines expressing ABC transporters P-glycoprotein (P-gp, encoded by ABCB1) or ABCG2 (encoded by ABCG2). Confirmatory assays were also performed using cells transfected to express P-gp, ABCG2, or MRP1 (encoded by ABCC1). Several commonly used ADC payloads were substrates of P-gp, including calicheamicin gamma1, monomethyl auristatin E, DM1, and DM4. All the pyrrolobenzodiazepines tested - SJG136, SGD-1882, SG2057, and SG3199 - were substrates of P-gp, ABCG2, and MRP1. […] These findings highlight the risk of transporter-mediated resistance with certain ADC payloads and underscore the importance of selecting payloads that evade ABC transporter recognition in future ADC development.
# HEK-293 cells were transfected with empty vector (pcDNA) or vector containing the human ABCB1 (MDR-19), ABCG2 (R-5), or ABCC1 gene (MRP1) and were maintained in EMEM with 2 mg/mL G418 added to maintain transporter expression. The HeLa derivative KB-3-1 and the P-gp overexpressing KB-8-5-11 subline were maintained in DMEM; KB-8-5-11 additionally received 100 ng/mL colchicine. H460 parental cells were obtained from the Division of Cancer Treatment and Diagnosis Tumor Repository, National Cancer Institute at Frederick, MD and were cultured in RPMI. The ABCG2 expressing subline H460 MX20 was generated by selecting H460 cells in 20 nM mitoxantrone. Media in all cases was supplemented with 10% FBS and 1% penicillin-streptomycin. We explored 27 common ADC payloads, in two orthogonal, paired cell line sets-a drug selected and transfected set for each transporter--to identify substrates of the ABC transporters P-gp and ABCG2. Compounds were sourced from Levena Biopharma (San Diego, CA), Selleck Chem (Houston, TX), ChemieTek (Indianapolis, IN), or Microsource Discovery Systems (Gaylordsville, CT). Screening was performed as previously described. Briefly, cells were plated at a density of 500 cells/well in 1536 well plates with compounds added using a 1536-head pin tool (Kalypsys, San Diego CA). Cells were incubated with cytotoxic drugs and processed with CellTiter Glo reagent (Promega, Madison, WI) to determine viability after 48 hours. P-gp substrates were identified by comparing compound activity between paired sets of low-expressing (sensitive) and over-expressing (resistant) cell lines.
row,SMILES,Potency
1,Cc1nc(Nc2ncc(C(=O)Nc3c(C)cccc3Cl)s2)cc(N2CCN(CCO)CC2)n1,13300 nM (active)
2,COc1cc2cc(c1Cl)N(C)C(=O)C[C@H](O)[C@]1(C)O[C@H]1[C@H](C)C1C[C@@](O)(NC(=O)O1)[C@H](OC)/C=C/C=C(\C)C2,2650 nM (active)
3,COc1cccc2c1C(=O)c1c(O)c3c(c(O)c1C2=O)C[C@@](O)(C(=O)CO)C[C@@H]3O[C@H]1C[C@H]2[C@H](O[C@@H]3[C@@H](OC)OCCN32)[C@H](C)O1,0.0265 nM (active)
4,CN(C)CCOc1ccc2[nH]c(C(=O)N3C[C@@H](CCl)c4c3cc(O)c3ccccc43)cc2c1,0.5 nM (active)
5,CCN[C@H]1CO[C@@H](O[C@H]2[C@H](O[C@H]3C#C/C=C\C#C[C@]4(O)CC(=O)C(NC(=O)OC)=C3/C4=C\CSSSC)O[C@H](C)[C@@H](NO[C@H]3C[C@H](O)[C@H](SC(=O)c4c(C)c(I)c(O[C@@H]5O[C@@H](C)[C@H](O)[C@@H](OC)[C@H]5O)c(OC)c4OC)[C@@H](C)O3)[C@@H]2O)C[C@@H]1OC,0.1 nM (active)
6,COc1cccc2c1C(=O)c1c(O)c3c(c(O)c1C2=O)C[C@@](O)(C(=O)CO)C[C@@H]3O[C@H]1C[C@H](N)[C@H](O)[C@H](C)O1,33.4 nM (active)
7,CCc1c2c(nc3ccc(O)cc13)-c1cc3c(c(=O)n1C2)COC(=O)[C@]3(O)CC,4.2 nM (active)
8,CCN(C(C)=O)[C@H]1CO[C@@H](O[C@H]2[C@H](O[C@H]3C#C/C=C\C#C[C@]4(O)CC(=O)C(NC(=O)OC)=C3/C4=C\CSSSC)O[C@H](C)[C@@H](NO[C@H]3C[C@H](O)[C@H](SC(=O)c4c(C)c(I)c(O[C@@H]5O[C@@H](C)[C@H](O)[C@@H](OC)[C@H]5O)c(OC)c4OC)[C@@H](C)O3)[C@@H]2O)C[C@@H]1OC,1.2 nM (active)
9,CC[C@H](C)[C@@H]([C@@H](CC(=O)N1CCC[C@H]1[C@H](OC)[C@@H](C)C(=O)N[C@@H](Cc1ccccc1)C(=O)O)OC)N(C)C(=O)[C@@H](NC(=O)[C@@H](NC)C(C)C)C(C)C (H-[NMeV]V[Dil][Dolaproine]F-OH),529 nM (active)
10,COC(=O)c1cc2c3c(cc(O)c2[nH]1)N(C(=O)c1cc2cc(OC)c(OC)c(OC)c2[nH]1)CC3CCl (stereo unspecified),0.7 nM (active)
11,CC(C)(C)OC(=O)Nc1ccc2[nH]c(C(=O)N3C[C@@H](CCl)c4c3cc(O)c3ccccc43)cc2c1,11.8 nM (active)
